According to PubChem BioAssay:
Values without a mark were called inactive. For some assays here: Measured potencies and affinities stand elsewhere. Active and inactive are the calls of the source. Unless noted, how the calls were made is not given here.

Columns and labels:
[1] = antimalarial activity against Dd2 strain (AID 2302;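 active means growth inhibition above 50% at the single 2 µM test dose, taken to imply half-maximal potency below 2 µM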;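 further: 0% = DMSO untreated growth and 100% = chloroquine plus artemisinin killed control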); settings: P. falciparum Dd2 in RBCs, LDH growth readout, 72 h; at 2 µM; hits give high values
[2] = human hepatoma cell viability loss – ATP luminescence, cytotoxicity control for P. falciparum antimalarial project, primary screen (AID 2303;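 active means inhibition above 50%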;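 further: 0% = DMSO wells and 100% = digitonin-killed cells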); settings: HepG2 viability, 24-48 h, at 10 µM, hits give high values
[3] = biological target: L-lactate dehydrogenase (Plasmodium falciparum (isolate CDC / Honduras)) (UniProt Q27743); test: PfLDH activity inhibition – cell lysate, 3D7 strain, counter-screen for P. falciparum growth inhibition project (AID 2304);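 further: 0% = vehicle and 100% = reference inhibitor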; settings: P. falciparum 3D7 crude extract, LDH APAD/NBT absorbance; at 2 µM; hits give high values
[4] = inhibition of 3D7 malaria parasite growth – strain 3D7 (AID 2306);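 further: 0% = DMSO wells and 100% = chloroquine plus artemisinin control wells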; settings: P. falciparum 3D7 erythrocytic growth, LDH absorbance, 72 h; at 2 µM; hits give high values
[5] = biological target: Calcium-dependent protein kinase 1 (Plasmodium falciparum (isolate 3D7)) (UniProt P62344); test: PfCDPK1 kinase inhibitors, biochemical, TCAMS library (AID 1159585; cut-off not given, nearly all actives have IC50 up to about 0.98 µM;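 further: inhibitors leave more ATP so luminescence rises with inhibition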); settings: recombinant PfCDPK1, Kinase-Glo ATP depletion luminescence
[6] = biological target: Plasmodium falciparum protein kinase 6 (PK6, PF3D7_1337100) (UniProt Q8IDW1); test: PfPK6 kinase inhibitors, biochemical, TCAMS library (AID 1159586); settings: recombinant PfPK6, Kinase-Glo ATP depletion luminescence
[7] = biological target: Protein kinase 7 (PK7), Plasmodium falciparum 3D7 (PF3D7_0213400) (UniProt Q7YTF7); test: inhibition of Plasmodium PK7 catalytic activity – biochemical, TCAMS antimalarial set, Kinase-Glo luminescence (AID 1159587); settings: recombinant PfPK7, Kinase-Glo ATP depletion luminescence
[8] = biological target: Calcium-dependent protein kinase 4 (Plasmodium falciparum (isolate 3D7)) (UniProt Q8IBS5); test: PfCDPK4 kinase inhibitors, biochemical, TCAMS library (AID 1159588; cut-off not given, nearly all actives have IC50 up to about 0.91 µM); settings: recombinant PfCDPK4, Kinase-Glo ATP depletion luminescence
Chain of Calcium-dependent protein kinase 4 (Plasmodium falciparum (isolate 3D7)) (Q8IBS5 whole entry, looked up): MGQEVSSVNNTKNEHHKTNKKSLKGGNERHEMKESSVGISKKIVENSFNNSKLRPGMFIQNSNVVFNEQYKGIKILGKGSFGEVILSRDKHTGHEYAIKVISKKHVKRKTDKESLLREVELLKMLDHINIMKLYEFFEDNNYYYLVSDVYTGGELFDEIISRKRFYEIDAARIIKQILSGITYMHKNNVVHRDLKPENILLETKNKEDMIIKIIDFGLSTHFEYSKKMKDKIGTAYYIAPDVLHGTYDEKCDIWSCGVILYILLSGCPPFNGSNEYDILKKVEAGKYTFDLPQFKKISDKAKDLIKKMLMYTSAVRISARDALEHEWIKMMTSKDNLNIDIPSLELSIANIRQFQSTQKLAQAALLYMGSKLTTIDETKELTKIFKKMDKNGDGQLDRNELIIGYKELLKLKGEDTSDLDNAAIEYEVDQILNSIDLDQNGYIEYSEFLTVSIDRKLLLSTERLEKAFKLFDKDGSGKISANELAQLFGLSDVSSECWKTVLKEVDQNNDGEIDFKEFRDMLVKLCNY

Chain of Plasmodium falciparum protein kinase 6 (PK6, PF3D7_1337100) (Q8IDW1 1-305): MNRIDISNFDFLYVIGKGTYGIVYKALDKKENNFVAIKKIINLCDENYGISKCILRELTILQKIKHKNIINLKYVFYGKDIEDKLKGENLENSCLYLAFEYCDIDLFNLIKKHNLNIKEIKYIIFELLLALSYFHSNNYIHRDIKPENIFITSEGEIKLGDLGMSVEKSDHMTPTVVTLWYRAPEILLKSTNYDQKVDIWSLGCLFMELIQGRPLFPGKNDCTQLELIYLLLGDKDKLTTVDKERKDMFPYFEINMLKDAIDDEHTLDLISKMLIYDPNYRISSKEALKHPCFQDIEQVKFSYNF
Chain of Calcium-dependent protein kinase 1 (Plasmodium falciparum (isolate 3D7)) (P62344 whole entry, looked up): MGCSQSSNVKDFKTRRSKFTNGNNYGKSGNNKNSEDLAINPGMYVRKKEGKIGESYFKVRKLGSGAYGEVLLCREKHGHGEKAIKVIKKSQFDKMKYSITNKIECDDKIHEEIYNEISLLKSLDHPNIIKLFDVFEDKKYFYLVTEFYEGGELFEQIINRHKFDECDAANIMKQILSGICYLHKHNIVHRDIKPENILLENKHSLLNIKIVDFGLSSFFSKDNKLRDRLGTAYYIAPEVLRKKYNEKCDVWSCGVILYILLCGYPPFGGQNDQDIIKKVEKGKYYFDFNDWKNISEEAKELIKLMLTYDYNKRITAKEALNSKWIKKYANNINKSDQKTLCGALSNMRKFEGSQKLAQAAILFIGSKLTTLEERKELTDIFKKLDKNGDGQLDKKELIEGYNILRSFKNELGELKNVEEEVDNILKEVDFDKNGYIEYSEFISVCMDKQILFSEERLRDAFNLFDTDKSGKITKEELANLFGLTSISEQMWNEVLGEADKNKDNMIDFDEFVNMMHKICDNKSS
Chain of L-lactate dehydrogenase (Plasmodium falciparum (isolate CDC / Honduras)) (Q27743 whole entry, looked up): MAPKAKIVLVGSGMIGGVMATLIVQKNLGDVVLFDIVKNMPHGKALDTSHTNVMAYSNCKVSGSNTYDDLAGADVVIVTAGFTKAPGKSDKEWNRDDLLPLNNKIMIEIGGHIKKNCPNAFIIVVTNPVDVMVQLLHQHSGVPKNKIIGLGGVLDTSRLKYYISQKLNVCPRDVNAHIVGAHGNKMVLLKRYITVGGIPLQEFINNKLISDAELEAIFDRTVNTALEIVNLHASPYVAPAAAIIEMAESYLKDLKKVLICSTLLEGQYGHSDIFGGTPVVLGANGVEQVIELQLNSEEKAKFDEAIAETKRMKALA
Chain of Protein kinase 7 (PK7), Plasmodium falciparum 3D7 (PF3D7_0213400) (Q7YTF7 1-343): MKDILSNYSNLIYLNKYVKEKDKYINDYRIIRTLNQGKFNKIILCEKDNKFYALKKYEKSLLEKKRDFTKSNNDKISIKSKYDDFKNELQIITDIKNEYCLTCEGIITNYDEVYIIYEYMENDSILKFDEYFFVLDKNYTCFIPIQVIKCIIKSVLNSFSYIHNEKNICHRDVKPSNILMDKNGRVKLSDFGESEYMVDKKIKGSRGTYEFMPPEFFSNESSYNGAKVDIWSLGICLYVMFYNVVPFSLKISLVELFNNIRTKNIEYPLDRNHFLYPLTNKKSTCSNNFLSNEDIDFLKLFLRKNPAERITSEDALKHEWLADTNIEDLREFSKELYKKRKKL

Row | Compound | growth inhibition [1] | inhibition [2] | inhibition [3] [%] | growth inhibition [4] | outcome [5] | outcome [6] | outcome [7] | outcome [8]
1 | O=C(Nc1cccc(N2CCC(NCCCc3ccncc3)CC2)c1)c1cccc(C(F)(F)F)c1 | 50% (active) | 11% | 4 | 96% (active) | inactive | inactive | inactive | inactive
2 | CC(Cc1ccc(OCc2ccccc2)cc1)Nc1nc2ccccc2c(=O)[nH]1 (stereo not given) | 96% (active) | 2% | -1 | 98% (active) | inactive | inactive | inactive | inactive
3 | O=c1cc(NCCCNCc2ccc(Cl)c(Cl)c2)[nH]c2ccc(Cl)cc12 | 54% (active) | 11% | 1 | 101% (active) | inactive | inactive | inactive | inactive
4 | CCOc1cc2ncnc(Nc3ccc(OCc4ccccc4F)c(Cl)c3)c2cc1OCC | 74% (active) | 4% | -2 | 101% (active) | inactive | inactive | inactive | inactive
5 | O=C(NC1CCN(Cc2cccc(C(F)(F)F)c2)CC1)c1ccc(-c2cccc(C(F)(F)F)c2)s1 | 54% (active) | 36% | -2 | 94% (active) | inactive | inactive | inactive | inactive
6 | O=C(Nc1ccc(Cl)c(Cl)c1)Nc1cc(C(F)(F)F)ccc1Cl | 85% (active) | -1% | -4 | 101% (active) | inactive | inactive | inactive | inactive
7 | O=C(NCCN1CCCC1)c1cccc(-c2ccc(-c3nc4ccccc4[nH]3)cc2)c1 | 36% | 20% | 0 | 100% (active) | inactive | inactive | inactive | inactive
8 | Cc1[nH]c(C)c(-c2ccc(-c3ccc(C(F)(F)F)cc3C(F)(F)F)nc2)c(=O)c1Br | 97% (active) | 30% | 5 | 97% (active) | inactive | inactive | inactive | inactive
9 | COc1ccc(-c2cc(C(=O)N[C@@H](Cc3ccccc3)C(=O)NCCN3CCCCC3)ccc2O)cc1 | -3% | -3% | 1 | 96% (active) | inactive | inactive | inactive | inactive
10 | Cc1cc(CNC(=O)c2ccc(-c3ccc(-c4nc5ccc(C(F)(F)F)cc5[nH]4)s3)cc2)on1 | 56% (active) | 15% | -1 | 93% (active) | inactive | inactive | inactive | inactive
11 | O=C(NCC1CC1)C1CCN(C(c2ccccc2)c2ccc(Cl)c(Cl)c2)CC1 (stereo not given) | 96% (active) | 7% | -1 | 97% (active) | inactive | inactive | inactive | inactive
12 | Cc1cccc(CNc2nc(C)cc(NCCC(=O)Nc3ccccc3)n2)c1 | 54% (active) | 15% | -3 | 101% (active) | inactive | inactive | inactive | inactive
13 | CCn1c(Cc2ccccc2)nnc1Sc1ccc([N+](=O)[O-])c(C#N)c1 | 72% (active) | 8% | -5 | 93% (active) | inactive | inactive | inactive | inactive
14 | O=S(=O)(NC1=NCCC1)c1cccc(Nc2nc(C(F)(F)F)nc3ccccc23)c1 | 8% | 6% | 0 | 83% (active) | inactive | inactive | inactive | inactive
15 | CN1CCN(C(C(=O)NCc2cc(Cl)cc(Cl)c2)c2ccc(Nc3cccc(C(F)(F)F)c3)cc2)CC1 (stereo not given) | 98% (active) | 49% | 5 | 85% (active) | inactive | inactive | inactive | inactive
16 | Cc1ccccc1C1CCN(C2CCC(NC(=O)/C=C/c3cc(F)cc(F)c3)CC2)CC1 (stereo not given) | 33% | 53% (active) | 3 | 99% (active) | inactive | inactive | inactive | inactive
17 | CCN(CC)CCN(Cc1ccc(-c2ccc(C(F)(F)F)cc2)cc1)C(=O)Cn1c(CCc2cccc(F)c2F)c(C)c(=O)c2ccccc21 | 52% (active) | 61% (active) | 3 | 87% (active) | inactive | inactive | inactive | inactive
18 | O=C(NCCN1CCOCC1)c1ccc(N2CCC(Oc3ccc4ccccc4c3)CC2)nc1 | 30% | 1% | -3 | 92% (active) | inactive | inactive | inactive | inactive
19 | O=C(/C=C/c1ccc(Cl)c(Cl)c1)NCCCCCN1CCCC(CNS(=O)(=O)c2cccc(C(F)(F)F)c2)C1 (stereo not given) | 0% | 73% (active) | 5 | 92% (active) | inactive | inactive | inactive | inactive
20 | Cc1cc(NCCC(=O)NCCOc2ccccc2)nc(NCCOc2ccccc2)n1 | 20% | 8% | 0 | 92% (active) | inactive | inactive | inactive | inactive

Row | Compound | growth inhibition [1] | inhibition [2] | inhibition [3] [%] | growth inhibition [4] | outcome [5] | outcome [6] | outcome [7] | outcome [8]
21 | CC(=NNC(=S)NC(C)(C)C)c1ccccn1 | 100% (active) | 63% (active) | -3 | 99% (active) | inactive | inactive | inactive | inactive
22 | Cc1[nH]c2ccc(-c3ccc(N(C)C)cc3)cc2c(=O)c1Cl | 96% (active) | -1% | 5 | 97% (active) | inactive | inactive | inactive | inactive
23 | O=[N+]([O-])c1cccc(S(=O)(=O)N2CCN(CC(O)COc3ccc(-c4ccccc4)cc3)CC2)c1 (stereo not given) | 32% | 11% | 0 | 94% (active) | inactive | inactive | inactive | inactive
24 | O=C(NCC1CCN(CC2CCCCC2)C1)c1cc(-c2cccc(C(F)(F)F)c2)cs1 (stereo not given) | 21% | 47% | -3 | 96% (active) | inactive | inactive | inactive | inactive
25 | O=S(=O)(Nc1ccc(CCN2CCCCC2CCN2CCCC2)cc1)c1cccc2cccnc12 (stereo not given) | 0% | 20% | 1 | 100% (active) | inactive | inactive | inactive | inactive
26 | Cn1nc(-c2ccc(NC(=O)Nc3cc(C(F)(F)F)ccc3F)c(F)c2)c2cnc(NCCCN3CCOCC3)nc21 | 62% (active) | 31% | 3 | 100% (active) | inactive | inactive | inactive | inactive
27 | COc1cc2nc(NCCc3ccccc3)nc(NCc3cc(C)no3)c2cc1OC | 100% (active) | 5% | -3 | 99% (active) | inactive | inactive | inactive | inactive
28 | CC(=O)C1=NN(c2ccc(Cl)cc2)C(c2cccs2)N1c1ccccc1 (stereo not given) | 70% (active) | -3% | 3 | 88% (active) | inactive | inactive | inactive | inactive
29 | CCc1sc(N2CCN(C)CC2)nc1C(=O)Nc1ccc(F)cc1C(F)(F)F | 98% (active) | -1% | 5 | 101% (active) | inactive | inactive | inactive | inactive
30 | O=C(Nc1ccc2c(ccn2C2CCCN(Cc3cc(F)cc(F)c3F)CC2)c1)c1ccco1 (stereo not given) | 94% (active) | 7% | -1 | 89% (active) | inactive | inactive | inactive | inactive
31 | COc1cccc(OC)c1C(=O)Nc1cccc(-c2nn3ccccc3c2-c2ccnc(Nc3cccc(F)c3)n2)c1 | 38% | 3% | 8 | 95% (active) | inactive | inactive | inactive | inactive
32 | CC(C)CNCc1cccc(-c2ccc(CNc3ccc(C(=O)c4ccccc4)cc3)cc2)c1 | 0% | 10% | 0 | 97% (active) | inactive | inactive | inactive | inactive
33 | Cc1c(Cl)ccc2c(C(=O)Nc3ccncc3)cc(-c3cccnc3)nc12 | 83% (active) | 16% | -3 | 99% (active) | inactive | inactive | inactive | inactive
34 | CCN1CCN(c2cc(C)c3cc(NC(=O)c4cncc(Br)c4)ccc3n2)CC1 | 63% (active) | 3% | 3 | 97% (active) | inactive | inactive | inactive | inactive
35 | Cc1cc(N(C)C)nc(Nc2ccc(NC(=O)COc3ccccc3)cc2)n1 | 67% (active) | 15% | 3 | 101% (active) | inactive | inactive | inactive | inactive
36 | O=C(Nc1ccc(Cl)c(C(F)(F)F)c1)c1ccc(C(=O)Nc2ccc(Cl)c(C(F)(F)F)c2)cc1 | 27% | 9% | -2 | 88% (active) | inactive | inactive | inactive | inactive
37 | CCOc1ccc(C(=O)Nc2cc(Br)c3c(c2)CNCC3)cc1Cl | 8% | 13% | 5 | 92% (active) | inactive | inactive | inactive | inactive
38 | COc1ccc(CN2CCCN(Cc3cccc(C(=O)Nc4ccc(C(C)(C)C)cc4)c3)CC2)cc1 | 3% | 46% | 2 | 98% (active) | inactive | inactive | inactive | inactive
39 | CN(C)Cc1cccc(-c2ccc(NC(=O)c3ccc4c(=O)n(C5CCCCC5)cnc4c3)cc2)c1 | 53% (active) | 92% (active) | -3 | 96% (active) | inactive | inactive | inactive | inactive
40 | CN(C)Cc1ccc(-c2ccc3c(Nc4ccc(Oc5ccccc5)cc4)ccnc3c2)o1 | 100% (active) | 10% | 2 | 101% (active) | inactive | inactive | inactive | inactive
